Experimental findings from PubChem BioAssay AID2685 (National Center for Advancing Translational Sciences (NCATS), 2010) are described below.

The structures appear in SMILES notation. Hit rate of the full screen: of about 320,000 compounds, about 2,100 (0.66%) were called active. Another 53% or so got no clear call; they are omitted. Calls follow the shape of the dose curve; as a rule, active = well fitted inhibition curve with a large enough effect in the signal ratio, with a control signal flat (not every such curve was filed as active); inconclusive = small, poorly fitted or top-dose-only effect, or effect the other way, or a change in a side signal; inactive = flat fitted curve, though single readings scatter; the % refers to the signal ratio. For the sample, actives were picked, then their nearest neighbours and some compounds at random.
Potency is read from the fitted curve at half-maximal effect.

This test is described as follows: qHTS Assay for Lipid Storage Modulators in Drosophila S3 Cells.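 As to cell number change: cells counted by Cell Tracker Red CMTPX staining in the red channel.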 To be noted: BODIPY lipid droplet fluorescence, 18-24 h, cells fed with added oleic acid; cell number change: measured here: cell count max response; series mostly up to 46.1 µM. In a few lines: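 Drosophila S3 cells got compounds at several concentrations plus oleic acid (400 uM solution). Laser-scanning cytometry with 488 nm excitation read lipid droplets at 500-530 nm and cells at 575-640 nm. Percent activity was relative to 20 uM Triacsin C.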
On to `CCC(CC)C(=O)N(c1ccc(F)cc1)C1C=CS(=O)(=O)C1` (stereo not drawn), for which the Potency result is “inactive” and the cell number change was -1.72%.

For `Cc1ccc(C)c(NC(=S)NCC(c2ccccc2)N(C)C)c1` (stereo not drawn), the Potency entry was “inactive”. Regarding `CCCCN1/C(=C/c2cccc[n+]2C)Sc2cc(NC(C)=O)ccc21`, the Potency was 1.3 µM (active) and the cell number change was 11.1%. On to `COc1ccc(NC2CCCN(C(=O)c3ccncc3)C2)cc1` (stereo not drawn), for which the Potency entry is “inactive” and the cell number change is -9.17%. The matching figures for `O=C(CC1C(=O)NCCN1Cc1cccc(C(F)(F)F)c1)NC1CCCCCC1` (stereo not drawn): 5.17 µM (active) and 13.5%. The matching figures for `O=C(O)c1cc(=O)c2cc(Cl)ccc2o1`: 23.1 µM (active) and -8.2%. For the molecule `Clc1ccc(Cn2ncc3c(N4CCCC4)ncnc32)cc1`, the Potency entry is “inactive” and the cell number change was -16%.

Take `CC(C)N1CCc2c(sc(NC(=O)c3ccc(S(=O)(=O)N4CCOCC4)cc3)c2C(N)=O)C1`: the Potency entry was “inactive” and the cell number change is 0.268%.

With `C[C@@H](NC(=O)c1nc[nH]c1C(=O)NCC(=O)OC(C)(C)C)c1ccccc1`, the Potency result is “inactive” and the cell number change is 2.99%. As for `CCOC(=O)N1CCN(C(=O)CSc2ccc(Cl)cc2)CC1`, the Potency was 2.59 µM (active) and the cell number change turned out to be 4.78%.

For the molecule `CC(C)Cn1c(=O)c2sccc2n2c(CCCC(=O)NC3CCN(Cc4ccccc4)CC3)nnc12`, the Potency entry is “inactive” and the cell number change was found to be 6.76%. Taken in the same sequence, the figures for `O=C(c1ccc(CS(=O)c2cccc(Cl)c2)o1)N1CCOCC1` (stereo not drawn) were “inactive” and -42.8%. Taken in the same sequence, the figures for `CC1CCN(c2ccc(NC(=O)c3cccnc3)cc2)CC1` were 20.6 µM (active) and -20.1%. Taken in the same sequence, the figures for `Cc1ccc(C(=O)C2CCN(S(=O)(=O)c3ccccc3C(=O)O)CC2)cc1` were “inactive” and 25.8%. `COc1ccc(CCNc2ncnc3c2c(C)c(C)n3CCO)cc1OC`: the Potency result was “inactive” and the cell number change was -9.63%.

For the molecule `Cc1cc(=O)n2nc(N3CCCC(C(=O)NCc4ccccc4C)C3)sc2n1` (stereo not drawn), the Potency result was “inactive” and the cell number change was 0.288%. As for `Cc1ccc(S(=O)(=O)c2nc(-c3ccccc3Cl)oc2NCCCN2CCOCC2)cc1`, the Potency entry is “inactive”. As for `Cc1cnc(C(=O)OCC(=O)c2ccc(F)c(F)c2)cn1`, the Potency result was “inactive” and the cell number change came to 6.94%. Take `CCS(=O)(=O)n1nc(-c2ccco2)nc1N`: the Potency entry is “inactive” and the cell number change was found to be 19.9%. Regarding `COc1ccccc1C(=O)Nc1ccc2[nH]ncc2c1`, the Potency result is “inactive” and the cell number change is 0.824%.

`CC(=O)Nc1ccc(NC(=O)CSc2ncnc3sc(C)c(C)c23)cc1`: the Potency is 13 µM (active) and the cell number change was 3.95%. As to `CCOc1cccc(CN2CCC(Oc3ccc(C(=O)NCc4ccccn4)cc3)CC2)c1`, the Potency entry was “inactive”. On to `Cc1cc(C)nc(/N=C(\NC(=O)C(C)(C)C)Nc2ccccc2)n1`, for which the Potency result was “inactive” and the cell number change was 7.69%.

As to `O=C(CCN1C(=O)C2C3C=CC(C3)C2C1=O)NC1CCCCC1` (stereo not drawn), the Potency result was “inactive”. Take `O=Cc1ccc(OCC(=O)Nc2ccccc2-c2ccccc2)cc1`: the Potency result is “inactive” and the cell number change was 18%. With `COCCNc1ncnc2nc[nH]c12`, the Potency entry was “inactive” and the cell number change stood at 7.15%.
